Drawing on ChEMBL document CHEMBL1201862, “PubChem BioAssay data set” (2004), this text covers GI50 for 11 substances.

Among all 54,000 sequences or so, about 4,800 (8.9%) were called active. Cut-off read from the data, not from the text of the source: active = GI50 up to about 1.1 µM and inactive = higher. Only a sample is shown. Entries with a potency or affinity are not part of this list.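 Five compound concentrations were applied to cells in 96-well plates for 48 hours; endpoints were derived by simple linear interpolation of the resulting dose-response curve. The concentration for 50% growth inhibition is given as GI50.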

The assay relates to RPMI-8226. Briefly: NCI tumour cell line growth inhibition, 48 h.
In the case of “[Bis(aminomethyl)diethylsilane]tetrachloroplatinum(IV), CHEMBL2146203”, the GI50 turned out to be 1620 nM.

Consider “[Bis(aminomethyl)pentamethylenesilane]tetrachloropaltinum(IV), CHEMBL2146204”, for which the GI50 came to 4530 nM.

Substance “[Bis(aminomethyl)tetramethylenesilane]dichloropaltinum(II), CHEMBL2146205” registered a GI50 of 9860 nM.

In turn, “[Bis(aminomethyl)dimethylsilane]tetrachloroplatinum(IV), CHEMBL2146190” showed a GI50 of 2110 nM.

Regarding “mu-(1,7-nanodiamine-N,N')bis-(cis-aminedichloroplatimum (II)), CHEMBL2146215”, the GI50 amounted to 26200 nM.

As to “[Bis(aminomethyl)tetramethylenesilane]tetrachloropaltinum(IV), CHEMBL2146189”, the GI50 was determined as 1100 nM.

In turn, “[Bis(aminomethyl)ethylmethylsilane]tetrachloroplatinum(IV), CHEMBL2146192” had a GI50 of 1320 nM.

“cis-Bis[[(trimethylsilyl)methyl]amino]tetrachloroplatinum(IV), CHEMBL2146191” returned a GI50 of 1940 nM.

Consider “[Bis(aminomethyl)pentamethylenesilane]dichloropaltinum(II), CHEMBL2146202”, for which the GI50 is 1920 nM.

The substance CISPLATIN, CHEMBL11359 displayed a GI50 of 4290 nM.

“[Bis(aminomethyl)dimethylsilane]dichloroplatinum (II), CHEMBL2146201” showed a GI50 of 12200 nM.
